The text below walks through data of PubChem BioAssay (EPA / NIEHS).

Experiment [1] has as its target Peroxisome proliferator-activated receptor gamma (Homo sapiens) (UniProt P37231). As to the kind of experiment: ATG_PPARg_TRANS: Attagene TRANS-FACTORIAL HepG2 Assay for human Peroxisome Proliferator-activated Receptor-gamma (PPARg) (AID 2283007). In a few lines: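 Liver-derived HepG2 cells expressing an exogenous NR-Gal4 chimera alongside GAL4-UAS reporter genes; 24 h exposure. Fluorescence of reporter RT-PCR products, separated by capillary electrophoresis, gives mRNA induction relative to DMSO.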

In experiment [2] the target is human Retinoic Acid Receptor gamma (RARg), RARG (gene 5916) (UniProt P13631). As to the kind of experiment: ATG_RARg_TRANS: Attagene TRANS-FACTORIAL HepG2 Assay for human Retinoic Acid Receptor gamma (RARg) (AID 2283009). In a few lines:
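Readout: reporter transcript levels via RT-PCR, 6-FAM primer-extension labelling, HpaI digestion and capillary electrophoresis. Cells: HepG2 carrying transfected RARg-GAL4 chimera plus UAS reporter set. Dosing 24 h; DMSO negative control.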

Experiment [3] deals with human RAR-related Orphan Receptor beta (RORb), RORB (gene 6096) (UniProt Q92753). Briefly: ATG_RORb_TRANS: Attagene TRANS-FACTORIAL HepG2 Assay for human RAR-related Orphan Receptor beta (RORb) (AID 2283010). In a few lines:
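HepG2, transient MRTU transfection (GAL4-UAS reporters, exogenous NR-Gal4 chimeras); 24 h compound exposure; total RNA → RT-PCR → 6-FAM primer extension → HpaI digest → CE fluorescence. Positive direction vs DMSO baseline.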

For experiment [4], the target named is human RAR-related Orphan Receptor gamma (RORg), RORC (gene 6097) (UniProt P51449). Briefly: ATG_RORg_TRANS: Attagene TRANS-FACTORIAL HepG2 Assay for human RAR-related Orphan Receptor gamma (RORg) (AID 2283011). A digest of the protocol:
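Reporter transcripts from a transfected RORg-GAL4 chimera in HepG2 cells were quantified 24 h after dosing by RT-PCR, 6-FAM labelling, HpaI digestion and capillary electrophoresis; increases over DMSO baseline were fitted.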

The target in experiment [5] is human Retinoid X Receptor beta (RXRb), RXRB (gene 6257) (UniProt P28702). Briefly: ATG_RXRb_TRANS: Attagene TRANS-FACTORIAL HepG2 Assay for human Retinoid X Receptor beta (RXRb) (AID 2283013). In a few lines: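 Read-out: reporter mRNA induction via RT-PCR plus capillary electrophoresis fluorescence, analysed as signal increase relative to DMSO. Cells were human HepG2, transiently transfected with GAL4-UAS reporter constructs and chimeric receptor-Gal4 fusions, dosed for 24 h.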

The target of experiment [6] is human Thyroid Receptor alpha (THRa1), THRA (gene 7067) (UniProt P10827). Briefly: ATG_THRa1_TRANS: Attagene TRANS-FACTORIAL HepG2 Assay for human Thyroid Receptor alpha (THRa1) (AID 2283014). A digest of the protocol: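 Transcripts from GAL4-UAS-driven reporters, measured after 24 h compound exposure by RT-PCR plus capillary electrophoresis of 6-FAM-labeled fragments, were fitted for gain of signal relative to DMSO. Cells: transiently transfected HepG2 expressing NR-Gal4 chimeras.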

Experiment [7] has as its target Retinoic acid receptor RXR-alpha (Homo sapiens) (UniProt P19793). Briefly: ATG_RXRa_TRANS: Attagene TRANS-FACTORIAL HepG2 Assay for human Retinoid X Receptor alpha (RXRa) (AID 2283012). In a few lines:
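Read-out: fluorescent reporter-transcript fragments quantified by capillary electrophoresis after RT-PCR. Transiently transfected HepG2 cells carrying GAL4-UAS reporters and NR-GAL4 chimeras were exposed to chemical for 24 h; activity scored as increase over DMSO.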

Experiment [8] has as its target human Vitamin D Receptor (VDR), VDR (gene 7421) (UniProt P11473). As to the kind of experiment: ATG_VDR_TRANS: Attagene TRANS-FACTORIAL HepG2 Assay for human Vitamin D Receptor (VDR) (AID 2283022). A digest of the protocol:
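Transactivation by an exogenous VDR-Gal4 chimera in transiently transfected HepG2 cells was measured as reporter transcript level 24 hours after chemical treatment. RT-PCR products were analysed by capillary electrophoresis and fitted in the positive direction relative to DMSO.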

For experiment [9], the target named is Nuclear receptor subfamily 1 group I member 2 (Homo sapiens) (UniProt O75469). As to the kind of experiment: ATG_PXR_TRANS: Attagene TRANS-FACTORIAL HepG2 Assay for human Pregnane X Receptor (PXR) (AID 2283008). In a few lines: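 Transactivation by exogenous PXR–GAL4 fusion measured as reporter transcript induction after 24 h compound treatment of transfected human HepG2 cells. Read-out via RT-PCR and capillary electrophoresis of labelled fragments, fitted upward relative to DMSO.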

Records with an inconclusive call do not appear. The source made the active and inactive calls. Rule for the calls: active = hit-call score of the fitted dose curve at least 0.9, where 1 is the maximum; inconclusive = response in the unintended direction; inactive = score below 0.9.

Broadly, the AC50 is the midpoint of the concentration-response curve, whichever way the signal moves.

human Thyroid Receptor alpha (THRa1), THRA (gene 7067), sequence (P10827 whole entry, looked up, the tested form may be a part): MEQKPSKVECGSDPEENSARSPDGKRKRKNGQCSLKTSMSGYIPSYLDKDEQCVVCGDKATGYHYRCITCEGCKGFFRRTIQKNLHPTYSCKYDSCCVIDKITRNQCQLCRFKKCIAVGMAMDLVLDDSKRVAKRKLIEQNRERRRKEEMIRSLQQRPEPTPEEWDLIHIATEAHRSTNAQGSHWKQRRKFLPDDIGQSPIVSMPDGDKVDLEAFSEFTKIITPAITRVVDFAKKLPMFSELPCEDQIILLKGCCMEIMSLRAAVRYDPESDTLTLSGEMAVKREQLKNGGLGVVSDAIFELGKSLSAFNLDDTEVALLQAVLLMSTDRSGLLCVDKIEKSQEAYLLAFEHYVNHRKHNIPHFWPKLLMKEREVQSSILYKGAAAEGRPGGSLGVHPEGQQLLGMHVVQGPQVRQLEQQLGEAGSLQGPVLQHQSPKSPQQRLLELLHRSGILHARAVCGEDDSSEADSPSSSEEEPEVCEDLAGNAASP
human Retinoid X Receptor beta (RXRb), RXRB (gene 6257), sequence (P28702 whole entry, looked up, the tested form may be a part): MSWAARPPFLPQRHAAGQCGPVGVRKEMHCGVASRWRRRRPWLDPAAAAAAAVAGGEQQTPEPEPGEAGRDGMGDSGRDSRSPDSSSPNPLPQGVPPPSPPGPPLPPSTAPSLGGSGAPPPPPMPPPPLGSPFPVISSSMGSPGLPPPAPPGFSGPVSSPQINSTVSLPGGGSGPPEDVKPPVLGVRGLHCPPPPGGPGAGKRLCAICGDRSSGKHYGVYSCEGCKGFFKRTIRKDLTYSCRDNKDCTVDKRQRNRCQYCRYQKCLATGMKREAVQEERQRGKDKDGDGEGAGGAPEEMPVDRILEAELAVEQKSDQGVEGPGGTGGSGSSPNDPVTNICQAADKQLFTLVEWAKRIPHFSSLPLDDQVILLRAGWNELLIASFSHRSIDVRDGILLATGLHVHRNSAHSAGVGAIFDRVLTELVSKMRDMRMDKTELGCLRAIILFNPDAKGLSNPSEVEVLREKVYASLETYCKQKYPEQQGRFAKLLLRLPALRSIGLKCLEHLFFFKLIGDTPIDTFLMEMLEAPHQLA
human Vitamin D Receptor (VDR), VDR (gene 7421), sequence (P11473 whole entry, looked up, the tested form may be a part): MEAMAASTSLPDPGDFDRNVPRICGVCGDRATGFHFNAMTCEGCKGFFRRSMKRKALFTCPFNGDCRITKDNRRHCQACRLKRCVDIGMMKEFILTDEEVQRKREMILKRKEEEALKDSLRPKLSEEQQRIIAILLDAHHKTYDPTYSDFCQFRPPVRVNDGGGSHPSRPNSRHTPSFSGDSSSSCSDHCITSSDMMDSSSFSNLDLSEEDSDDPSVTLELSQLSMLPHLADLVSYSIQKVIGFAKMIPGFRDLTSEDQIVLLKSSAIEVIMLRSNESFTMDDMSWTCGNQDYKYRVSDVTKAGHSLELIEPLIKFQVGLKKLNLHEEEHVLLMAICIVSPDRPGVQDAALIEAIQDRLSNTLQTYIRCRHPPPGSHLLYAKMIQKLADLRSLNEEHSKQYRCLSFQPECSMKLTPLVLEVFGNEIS
Nuclear receptor subfamily 1 group I member 2 (Homo sapiens), sequence (O75469 whole entry, looked up, the tested form may be a part): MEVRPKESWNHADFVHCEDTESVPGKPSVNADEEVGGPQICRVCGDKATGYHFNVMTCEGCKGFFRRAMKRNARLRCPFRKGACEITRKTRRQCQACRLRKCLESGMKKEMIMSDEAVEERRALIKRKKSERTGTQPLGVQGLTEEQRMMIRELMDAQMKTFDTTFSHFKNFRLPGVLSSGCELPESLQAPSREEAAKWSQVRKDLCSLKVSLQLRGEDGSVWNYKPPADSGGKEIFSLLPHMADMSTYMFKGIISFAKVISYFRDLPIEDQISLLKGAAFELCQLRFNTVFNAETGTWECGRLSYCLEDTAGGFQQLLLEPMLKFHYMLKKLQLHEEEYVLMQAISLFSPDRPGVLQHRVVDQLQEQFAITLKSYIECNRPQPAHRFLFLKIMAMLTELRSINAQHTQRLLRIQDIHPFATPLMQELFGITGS
Retinoic acid receptor RXR-alpha (Homo sapiens), sequence (P19793 whole entry, looked up, the tested form may be a part): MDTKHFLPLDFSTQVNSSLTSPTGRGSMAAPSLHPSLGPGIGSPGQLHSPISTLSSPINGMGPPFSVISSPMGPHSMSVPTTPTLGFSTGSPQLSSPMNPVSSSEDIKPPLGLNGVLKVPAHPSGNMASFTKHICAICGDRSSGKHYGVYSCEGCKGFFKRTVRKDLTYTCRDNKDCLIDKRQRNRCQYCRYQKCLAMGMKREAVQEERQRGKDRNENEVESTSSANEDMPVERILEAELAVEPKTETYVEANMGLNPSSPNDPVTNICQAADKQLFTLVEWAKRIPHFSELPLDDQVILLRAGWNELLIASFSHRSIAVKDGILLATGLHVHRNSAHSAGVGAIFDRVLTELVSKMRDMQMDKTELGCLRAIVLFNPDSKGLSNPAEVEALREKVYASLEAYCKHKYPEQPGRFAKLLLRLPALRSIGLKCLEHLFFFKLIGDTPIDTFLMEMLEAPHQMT
Peroxisome proliferator-activated receptor gamma (Homo sapiens), sequence (P37231 whole entry, looked up, the tested form may be a part): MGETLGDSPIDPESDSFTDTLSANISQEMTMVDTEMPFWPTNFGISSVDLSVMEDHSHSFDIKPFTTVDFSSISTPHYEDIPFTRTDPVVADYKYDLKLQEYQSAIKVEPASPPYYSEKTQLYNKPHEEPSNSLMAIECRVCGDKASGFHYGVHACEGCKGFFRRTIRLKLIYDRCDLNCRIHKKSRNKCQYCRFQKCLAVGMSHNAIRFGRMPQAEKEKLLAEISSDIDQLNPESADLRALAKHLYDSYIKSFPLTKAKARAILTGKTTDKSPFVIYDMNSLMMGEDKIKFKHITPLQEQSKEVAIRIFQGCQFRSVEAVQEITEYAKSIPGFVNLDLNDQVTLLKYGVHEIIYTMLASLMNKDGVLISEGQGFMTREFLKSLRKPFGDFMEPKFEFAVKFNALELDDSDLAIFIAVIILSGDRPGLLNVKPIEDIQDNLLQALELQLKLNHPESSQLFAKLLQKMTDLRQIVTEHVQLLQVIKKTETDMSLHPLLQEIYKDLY
human Retinoic Acid Receptor gamma (RARg), RARG (gene 5916), sequence (P13631 whole entry, looked up, the tested form may be a part): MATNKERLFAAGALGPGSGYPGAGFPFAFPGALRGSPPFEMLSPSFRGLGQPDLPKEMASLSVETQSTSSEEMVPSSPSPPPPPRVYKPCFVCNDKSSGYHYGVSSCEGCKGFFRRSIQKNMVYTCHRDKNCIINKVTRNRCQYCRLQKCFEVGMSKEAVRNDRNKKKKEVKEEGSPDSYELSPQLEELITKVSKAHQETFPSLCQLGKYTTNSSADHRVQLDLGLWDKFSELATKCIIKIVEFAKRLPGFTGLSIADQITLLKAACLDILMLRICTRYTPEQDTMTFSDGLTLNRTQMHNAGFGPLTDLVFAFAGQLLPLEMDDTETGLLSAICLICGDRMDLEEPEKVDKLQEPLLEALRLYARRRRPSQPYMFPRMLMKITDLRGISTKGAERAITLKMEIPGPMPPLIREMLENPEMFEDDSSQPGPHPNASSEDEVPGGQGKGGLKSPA
human RAR-related Orphan Receptor beta (RORb), RORB (gene 6096), sequence (Q92753 whole entry, looked up, the tested form may be a part): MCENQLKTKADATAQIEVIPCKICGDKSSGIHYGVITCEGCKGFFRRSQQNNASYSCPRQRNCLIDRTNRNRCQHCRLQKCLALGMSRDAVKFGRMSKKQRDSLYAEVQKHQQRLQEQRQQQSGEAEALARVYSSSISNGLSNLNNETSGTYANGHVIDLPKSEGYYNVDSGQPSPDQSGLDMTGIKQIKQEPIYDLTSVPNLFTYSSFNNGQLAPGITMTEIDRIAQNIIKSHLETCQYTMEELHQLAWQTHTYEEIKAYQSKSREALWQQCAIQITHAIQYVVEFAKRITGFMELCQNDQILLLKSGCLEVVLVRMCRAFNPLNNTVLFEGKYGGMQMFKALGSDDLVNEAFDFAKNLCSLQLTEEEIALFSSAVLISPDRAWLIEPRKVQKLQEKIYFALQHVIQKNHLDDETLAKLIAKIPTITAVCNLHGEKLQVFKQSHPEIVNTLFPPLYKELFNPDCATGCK
human RAR-related Orphan Receptor gamma (RORg), RORC (gene 6097), sequence (P51449 whole entry, looked up, the tested form may be a part): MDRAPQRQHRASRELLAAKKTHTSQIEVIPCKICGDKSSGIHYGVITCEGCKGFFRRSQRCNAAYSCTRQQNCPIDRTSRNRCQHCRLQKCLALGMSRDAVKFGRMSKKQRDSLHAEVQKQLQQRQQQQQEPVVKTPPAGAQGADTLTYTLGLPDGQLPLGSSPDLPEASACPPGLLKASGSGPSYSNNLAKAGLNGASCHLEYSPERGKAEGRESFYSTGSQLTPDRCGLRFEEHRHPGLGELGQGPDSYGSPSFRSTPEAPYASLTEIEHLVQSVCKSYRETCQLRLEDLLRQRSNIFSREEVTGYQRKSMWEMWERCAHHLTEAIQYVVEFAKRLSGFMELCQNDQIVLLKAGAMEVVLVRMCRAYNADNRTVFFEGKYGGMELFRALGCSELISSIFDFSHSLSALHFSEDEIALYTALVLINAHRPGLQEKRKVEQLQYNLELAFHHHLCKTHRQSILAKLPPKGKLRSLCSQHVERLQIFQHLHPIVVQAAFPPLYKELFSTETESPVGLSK

On to `C=CC(=O)OCC(COC(=O)C=C)(COC(=O)C=C)COC(=O)C=C`, for which the AC50 in [1] and in experiment [5] was 100 µM (active) each time. Moreover, the call in experiment [2], in experiment [3], in experiment [4] and in experiment [6] was inactive.

`Cc1ccc(CCl)cc1`: the outcome in experiment [1], in [4] and in experiment [6] was inactive.

Take `CNC(=O)CSP(=O)(OC)OC`: the call in experiment [1] and in experiment [6] was inactive.

`CN(C)[C@@H]1C(=O)C(C(N)=O)=C(O)[C@@]2(O)C(=O)C3=C(O)c4c(O)ccc(Cl)c4[C@@](C)(O)[C@H]3C[C@@H]12`: the call in experiment [2], in experiment [4], in experiment [7], in [6] and in experiment [8] was inactive.

With `N#CS`, the compound was classed as inactive in experiment [9], in experiment [3], in experiment [7] and in experiment [5].

In the case of `ClCCN1CCOCC1`, the compound was called inactive in experiment [4] and in [5].

Consider `C#CCO`, for which the compound was called inactive in experiment [1], in [2], in experiment [3], in experiment [4], in [5] and in experiment [6]. In addition, in experiment [8], the result was inactive.

Regarding `CCCCCCCCCCCCBr`, the AC50 in [1] was 43.3 µM (active). Also, the outcome in experiment [5] was inactive.

Consider `CCCCS(=O)(=O)Cl`, for which the result in experiment [9], in experiment [3] and in experiment [4] was inactive.

`CC(O)(CS(=O)(=O)c1ccc(F)cc1)C(=O)Nc1ccc(C#N)c(C(F)(F)F)c1` (stereo not drawn): the outcome in experiment [9], in experiment [2], in experiment [7] and in experiment [6] was inactive.

As to `CCCCCCCCCCCCOS(=O)(=O)O`, the compound was classed as inactive in [9], in experiment [3] and in experiment [7]. Further, the AC50 in experiment [5] was 33.4 µM (active).

Consider `C=CCc1ccccc1O`, for which the compound was classed as inactive in experiment [9], in [7] and in experiment [5].

As to `O=c1[nH]c2ccccc2n1C1CCN(CCCC(c2ccc(F)cc2)c2ccc(F)cc2)CC1`, the outcome in experiment [9] and in [7] was inactive.

In the case of `C=CC(=O)NC(C)(C)CC(C)=O`, the result in experiment [9], in [3], in experiment [4], in experiment [6] and in [8] was inactive.

Consider `CC(C)(c1ccccc1)c1cc(-n2nc3ccccc3n2)c(O)c(C(C)(C)c2ccccc2)c1`, for which the result in experiment [9], in experiment [2], in [4] and in experiment [6] was inactive.

As for `NNCCO`, the call in [9], in [4], in experiment [7], in experiment [6] and in experiment [8] was inactive.

For `CNC(=O)O/N=C/C(C)(C)S(C)(=O)=O`, the compound was called inactive in experiment [3], in [5] and in [6].

`O=C(O)COc1ccc(Cl)cc1`: the call in experiment [1], in experiment [7], in experiment [5], in experiment [6] and in [8] was inactive.

Turning to `Nc1nc(N)nc(Cl)n1`, the compound was classed as inactive in experiment [1], in experiment [2], in experiment [4] and in [6].

For `CCOc1cc(C=O)ccc1O`, the result in experiment [9], in experiment [3], in experiment [4], in experiment [7], in experiment [5] and in [6] was inactive.

On to `CCC[CH2][Sn]([Cl])([Cl])[CH2]CCC`, for which, in experiment [1], the AC50 is 0.73 µM (active). Further, in experiment [6], the result was inactive.

Regarding `ClCCCCl`, the call in experiment [9], in [4], in experiment [7] and in experiment [8] was inactive.

For `CC(C)(C#N)N=NC(C)(C)C#N`, the call in experiment [9] and in experiment [5] was inactive.

For the compound `C#C[C@]1(O)CC[C@H]2[C@@H]3CCC4=CC(=O)CC[C@]4(C)[C@H]3CC[C@@]21C`, the compound was called inactive in experiment [4], in [7] and in [6].

In the case of `O=NN1CCOCC1`, the compound was called inactive in [1], in experiment [7], in experiment [6] and in experiment [8].

Consider `C=C(C)[C@@H]1CC=C(C=O)CC1`, for which the AC50 in experiment [1] was 22.5 µM (active); in [9] it was 11 µM (active). Besides, the compound was called inactive in [6] and in [8].

With `CC(C)(C)c1ccc(CCOc2ncnc3ccccc23)cc1`, the call in [9], in experiment [7], in experiment [5] and in [8] was inactive.

Take `CCOP(=S)(OCC)SCSc1cc(Cl)ccc1Cl`: the compound was called inactive in experiment [1], in experiment [4], in experiment [6] and in experiment [8]. The AC50 in experiment [5] is 25.5 µM (active).

Take `Brc1ccc(Oc2c(Br)cc(Br)cc2Br)c(Br)c1`: the call in experiment [9], in [3], in experiment [4], in experiment [7] and in experiment [5] was inactive.

Turning to `CCCCCCCCBr`, the outcome in experiment [1], in [7], in experiment [5] and in experiment [8] was inactive.

As to `O=[N+]([O-])c1cc([As](=O)(O)O)ccc1O`, the outcome in [9], in experiment [3], in experiment [5] and in experiment [6] was inactive.

In the case of `Nc1ccc(-c2ccccc2)cc1`, the compound was classed as inactive in experiment [9], in experiment [3], in experiment [7], in [5] and in experiment [6].

With `CC1(C)COP(Oc2ccccc2)OC1`, the compound was classed as inactive in experiment [2], in experiment [4], in experiment [7] and in experiment [5].

In the case of `CS(=O)(=O)c1ccc(C(=O)C2C(=O)CCCC2=O)c(Cl)c1COCC(F)(F)F`, the call in experiment [9], in experiment [4] and in experiment [7] was inactive.

Take `BrCC(Br)c1ccccc1` (stereo not drawn): the outcome in experiment [1], in experiment [3], in experiment [4], in experiment [7] and in experiment [8] was inactive.

Regarding `CC(=Cc1ccccc1)[N+](=O)[O-]`, the results for the AC50 in [1] and in [5] were 3.91 µM (active) and 17.3 µM (active), respectively. Also, the result in experiment [3] was inactive.

`ClCc1ccccc1Cl`: the compound was called inactive in experiment [1], in experiment [3] and in experiment [4].
